Data as given in PubChem BioAssay (EPA / NIEHS).
Values joined by “and” are separate entries in the source; they are usually repeats but may differ in a detail not shown here. Equal entries are not always repeated. Results filed as inconclusive are left out. Active and inactive are the calls of the source. Rule for the calls, unless noted: active = hit-call score of the fitted dose curve at least 0.9, where 1 is the maximum; inconclusive = response in the unintended direction; inactive = score below 0.9.

Molecular target: Retinoic acid receptor RXR-alpha (Homo sapiens) (UniProt P19793)
Test: ATG_RXRa_TRANS: Attagene TRANS-FACTORIAL HepG2 Assay for human Retinoid X Receptor alpha (RXRa) (AID 2283012)
Settings: not given
In short: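 HepG2 cells transiently transfected with GAL4-UAS reporter units and chimeric RXRa-Gal4 protein, treated 24 h. Reporter mRNA measured by RT-PCR, fluorescent labelling, HpaI digestion and capillary electrophoresis. Induction fitted against DMSO.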

Chain of Retinoic acid receptor RXR-alpha (Homo sapiens) (P19793 whole entry, looked up): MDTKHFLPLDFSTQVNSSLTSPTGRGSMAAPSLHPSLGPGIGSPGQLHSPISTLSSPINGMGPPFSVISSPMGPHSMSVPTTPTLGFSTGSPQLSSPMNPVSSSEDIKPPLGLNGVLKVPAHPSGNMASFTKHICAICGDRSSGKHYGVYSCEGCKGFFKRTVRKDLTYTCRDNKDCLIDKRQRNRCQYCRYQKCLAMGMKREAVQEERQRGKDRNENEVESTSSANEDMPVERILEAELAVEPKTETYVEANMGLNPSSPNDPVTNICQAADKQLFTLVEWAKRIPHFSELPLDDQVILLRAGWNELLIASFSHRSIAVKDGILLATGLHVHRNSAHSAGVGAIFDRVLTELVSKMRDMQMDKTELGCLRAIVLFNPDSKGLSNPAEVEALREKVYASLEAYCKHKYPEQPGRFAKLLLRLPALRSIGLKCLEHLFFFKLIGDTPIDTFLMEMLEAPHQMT
Chain of E-selectin (Homo sapiens) (P16581 whole entry, looked up): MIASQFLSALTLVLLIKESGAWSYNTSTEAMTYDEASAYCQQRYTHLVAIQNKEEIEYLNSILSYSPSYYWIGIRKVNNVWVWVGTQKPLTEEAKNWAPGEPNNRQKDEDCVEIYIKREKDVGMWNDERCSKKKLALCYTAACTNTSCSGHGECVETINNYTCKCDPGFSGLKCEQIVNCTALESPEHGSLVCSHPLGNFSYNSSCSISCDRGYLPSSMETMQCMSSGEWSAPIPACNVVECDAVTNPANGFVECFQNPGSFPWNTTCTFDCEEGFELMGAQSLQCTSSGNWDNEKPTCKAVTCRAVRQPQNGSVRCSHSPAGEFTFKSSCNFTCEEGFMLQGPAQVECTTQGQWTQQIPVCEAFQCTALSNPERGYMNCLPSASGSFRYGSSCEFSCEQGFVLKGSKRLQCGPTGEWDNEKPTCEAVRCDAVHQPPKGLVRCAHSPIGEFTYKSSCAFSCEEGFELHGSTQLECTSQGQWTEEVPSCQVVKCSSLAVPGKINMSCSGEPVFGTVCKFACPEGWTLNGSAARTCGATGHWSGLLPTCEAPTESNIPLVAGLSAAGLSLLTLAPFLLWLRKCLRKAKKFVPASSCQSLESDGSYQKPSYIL

outcome, inactive:
C=CC(=O)OCCN(CC)CC, COC1=CC(=O)C[C@@H](C)[C@]12Oc1c(Cl)c(OC)cc(OC)c1C2=O, CCCCc1oc2ccccc2c1C(=O)c1cc(I)c(OCCN(CC)CC)c(I)c1, CCOC(=O)c1nc(C(Cl)(Cl)Cl)n(-c2ccc(Cl)cc2Cl)n1, Oc1c(Cl)cc(Cl)cc1Sc1cc(Cl)cc(Cl)c1O, Cc1ccc(C(=O)c2ccccc2)cc1, O=C1OC(=O)C(F)(F)C1(F)F, CN(CCO)S(=O)(=O)C(F)(F)C(F)(F)C(F)(F)C(F)(F)C(F)(F)C(F)(F)C(F)(F)C(F)(F)F, CC(C)(C)C1CCCCC1O (configuration not stated), OCC(CO)(CBr)CBr, Cn1sccc1=O, CC[N+](CC)(CC)Cc1ccccc1, CCC(=O)C=Cc1ccc(OC)cc1, O=P(O)(O)CCC(F)(F)C(F)(F)C(F)(F)C(F)(F)C(F)(F)C(F)(F)F, CC1CCC(C(=O)O)CC1 (configuration not stated), N=C(N)c1ccc(OCCCCCOc2ccc(C(=N)N)cc2)cc1, O=C(OC(=O)C(F)(F)C(F)(F)F)C(F)(F)C(F)(F)F, O=C(O)CCC(F)(F)C(F)(F)C(F)(F)C(F)(F)C(F)(F)F, O=C1c2ccc(O)c(O)c2C(=O)c2c(O)ccc(O)c21, C=COC(=O)C(C)(C)CCCCCC, Cc1[nH]nc2c1N=C(c1ccccc1Cl)c1cc([N+](=O)[O-])ccc1N2, CCCCCCCCCCCC[N+](C)(C)Cc1ccccc1, OCC(F)(F)C(F)(F)C(F)(F)C(F)(F)C(F)(F)C(F)(F)C(F)(F)C(F)(F)C(F)(F)C(F)(F)C(F)(F)F

Molecular target: human Retinoid X Receptor beta (RXRb), RXRB (gene 6257) (UniProt P28702)
Test: ATG_RXRb_TRANS: Attagene TRANS-FACTORIAL HepG2 Assay for human Retinoid X Receptor beta (RXRb) (AID 2283013)
Settings: not given
In short: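 HepG2 cells were transiently transfected with multiplexed GAL4-UAS reporters and a chimeric RXRb-Gal4 construct, then exposed for 24 h. Reporter mRNA was quantified by RT-PCR, FAM labeling, HpaI digestion and capillary electrophoresis; gain of signal was scored against DMSO.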

Chain of human Retinoid X Receptor beta (RXRb), RXRB (gene 6257) (P28702 whole entry, looked up): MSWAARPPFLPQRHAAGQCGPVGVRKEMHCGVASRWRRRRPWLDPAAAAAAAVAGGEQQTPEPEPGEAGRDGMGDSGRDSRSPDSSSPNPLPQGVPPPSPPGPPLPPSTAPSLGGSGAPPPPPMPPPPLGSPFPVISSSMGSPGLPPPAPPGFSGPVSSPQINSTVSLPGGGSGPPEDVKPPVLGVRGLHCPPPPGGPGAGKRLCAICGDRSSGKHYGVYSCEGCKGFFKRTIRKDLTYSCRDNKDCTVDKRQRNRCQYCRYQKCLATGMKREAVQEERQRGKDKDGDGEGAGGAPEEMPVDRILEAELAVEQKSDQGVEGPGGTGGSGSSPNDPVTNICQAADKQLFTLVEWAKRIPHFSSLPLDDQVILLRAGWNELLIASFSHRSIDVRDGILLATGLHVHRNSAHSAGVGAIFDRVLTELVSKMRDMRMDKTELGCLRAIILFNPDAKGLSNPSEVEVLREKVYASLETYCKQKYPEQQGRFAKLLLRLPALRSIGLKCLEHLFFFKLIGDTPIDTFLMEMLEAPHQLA

outcome, inactive:
Cc1cncc(C)c1, CCCCc1oc2ccccc2c1C(=O)c1cc(I)c(OCCN(CC)CC)c(I)c1, c1cc[nH]c1, CCC(C)c1nccnc1OC (configuration not stated), Cc1cc(Cc2cc(C)cc(C(C)(C)C)c2O)c(O)c(C(C)(C)C)c1, CC[N+](CC)(CC)Cc1ccccc1, Cc1ccccc1C(OCCN(C)C)c1ccccc1 (configuration not stated), CC(C)(c1ccc(Oc2ccc(N)cc2)cc1)c1ccc(Oc2ccc(N)cc2)cc1, CCO[Si](C)(C)OCC, C[N+](C)(CCCNS(=O)(=O)CCC(F)(F)C(F)(F)C(F)(F)C(F)(F)C(F)(F)C(F)(F)F)CC(=O)[O-], O=C(O)CCC(F)(F)C(F)(F)C(F)(F)C(F)(F)C(F)(F)F, O=CC(F)(F)C(F)(F)C(F)(F)C(F)F, O=C1c2ccc(O)c(O)c2C(=O)c2c(O)ccc(O)c21, Nc1ccc(O)c(C(=O)O)c1, Cc1[nH]nc2c1N=C(c1ccccc1Cl)c1cc([N+](=O)[O-])ccc1N2, c1cc2cccc3c4cccc5cccc(c(c1)c23)c54, OCC(F)(F)C(F)(F)C(F)(F)C(F)(F)C(F)(F)C(F)(F)C(F)(F)C(F)(F)C(F)(F)C(F)(F)C(F)(F)F

AC50, active:
Cc1ccc(C(=O)c2ccccc2)cc1 75.9 µM, CCCCCCOC(=O)c1ccc(O)cc1 33.4 µM, C=COC(=O)C(C)(C)CCCCCC 62 µM

Molecular target: human Thyroid Receptor alpha (THRa1), THRA (gene 7067) (UniProt P10827)
Test: ATG_THRa1_TRANS: Attagene TRANS-FACTORIAL HepG2 Assay for human Thyroid Receptor alpha (THRa1) (AID 2283014)
Settings: not given
In short: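 Reporter transcript induction, read by capillary electrophoresis of 6-FAM-labelled RT-PCR products, reflects activity of a transfected THRa1-Gal4 fusion in HepG2 liver cells. Cells were dosed for 24 h; activity was fitted in the positive direction against DMSO.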

Chain of human Thyroid Receptor alpha (THRa1), THRA (gene 7067) (P10827 whole entry, looked up): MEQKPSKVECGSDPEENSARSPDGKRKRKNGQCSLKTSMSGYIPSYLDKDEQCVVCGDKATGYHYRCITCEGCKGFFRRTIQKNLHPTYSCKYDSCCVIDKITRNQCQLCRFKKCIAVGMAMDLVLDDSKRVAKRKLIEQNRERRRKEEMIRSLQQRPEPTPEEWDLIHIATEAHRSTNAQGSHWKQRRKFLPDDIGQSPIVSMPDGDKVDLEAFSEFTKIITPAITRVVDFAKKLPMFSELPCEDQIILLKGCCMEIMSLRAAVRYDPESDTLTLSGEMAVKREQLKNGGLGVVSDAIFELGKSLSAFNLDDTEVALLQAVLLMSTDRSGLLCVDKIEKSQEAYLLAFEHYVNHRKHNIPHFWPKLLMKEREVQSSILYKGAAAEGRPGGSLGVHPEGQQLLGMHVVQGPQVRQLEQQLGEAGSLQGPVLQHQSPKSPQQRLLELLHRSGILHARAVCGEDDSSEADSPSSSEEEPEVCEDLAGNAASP

outcome, inactive:
C=CC(=O)OCCN(CC)CC, COC1=CC(=O)C[C@@H](C)[C@]12Oc1c(Cl)c(OC)cc(OC)c1C2=O, Cc1ccc(C(=O)c2ccccc2)cc1, O=C1OC(=O)C(F)(F)C1(F)F, CN(CCO)S(=O)(=O)C(F)(F)C(F)(F)C(F)(F)C(F)(F)C(F)(F)C(F)(F)C(F)(F)C(F)(F)F, CC(C)(C)C1CCCCC1O (configuration not stated), Cn1sccc1=O, CCC(=O)C=Cc1ccc(OC)cc1, O=P(O)(O)CCC(F)(F)C(F)(F)C(F)(F)C(F)(F)C(F)(F)C(F)(F)F, CC1CCC(C(=O)O)CC1 (configuration not stated), O=C(OC(=O)C(F)(F)C(F)(F)F)C(F)(F)C(F)(F)F, C[N+](C)(CCCNS(=O)(=O)CCC(F)(F)C(F)(F)C(F)(F)C(F)(F)C(F)(F)C(F)(F)F)CC(=O)[O-], c1cc2cccc3c4cccc5cccc(c(c1)c23)c54, CCCCCCCCCCCC[N+](C)(C)Cc1ccccc1

AC50, active:
CCOC(=O)c1nc(C(Cl)(Cl)Cl)n(-c2ccc(Cl)cc2Cl)n1 2.11 µM

Read-out: E-selectin (Homo sapiens) (UniProt P16581)
Test: BSK_3C_Eselectin: BioMAP Diversity Plus: 3C Assay for Eselectin Biomarker Activity (AID 2283015; active = hit-call score of the fitted dose curve at least 0.9, where 1 is the maximum; inactive = score below 0.9;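 for outcome: cell surface E-selectin protein quantified by ELISA 24 h after dosing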)
Settings: primary human endothelial cells (HUVEC); actives raise or lower the signal
In short: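 ELISA read-out of E-selectin on endothelial monolayers after 24 h chemical treatment. Human umbilical vein primary cells served as the system, with DMSO defining baseline activity for bidirectional fitting.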

outcome, inactive:
COC1=CC(=O)C[C@@H](C)[C@]12Oc1c(Cl)c(OC)cc(OC)c1C2=O, CN(CCO)S(=O)(=O)C(F)(F)C(F)(F)C(F)(F)C(F)(F)C(F)(F)C(F)(F)C(F)(F)C(F)(F)F, OCC(CO)(CBr)CBr, CC[N+](CC)(CC)Cc1ccccc1, O=P(O)(O)CCC(F)(F)C(F)(F)C(F)(F)C(F)(F)C(F)(F)C(F)(F)F, O=C(O)CCC(F)(F)C(F)(F)C(F)(F)C(F)(F)C(F)(F)F, O=C1c2ccc(O)c(O)c2C(=O)c2c(O)ccc(O)c21, OCC(F)(F)C(F)(F)C(F)(F)C(F)(F)C(F)(F)C(F)(F)C(F)(F)C(F)(F)C(F)(F)C(F)(F)C(F)(F)F

AC50, active:
CCCCc1oc2ccccc2c1C(=O)c1cc(I)c(OCCN(CC)CC)c(I)c1 24.1 µM, Oc1c(Cl)cc(Cl)cc1Sc1cc(Cl)cc(Cl)c1O 31.1 µM and 29.8 µM, Cc1ccc(C(=O)c2ccccc2)cc1 28.2 µM, N=C(N)c1ccc(OCCCCCOc2ccc(C(=N)N)cc2)cc1 0.932 µM, C=COC(=O)C(C)(C)CCCCCC 32.7 µM, Cc1[nH]nc2c1N=C(c1ccccc1Cl)c1cc([N+](=O)[O-])ccc1N2 3.2 µM
